Measured values published in ChEMBL document CHEMBL3988442, “University of Dundee, Small-Polar-MMV Screening Library” (2021).
For part of these data: Measured potencies and affinities stand elsewhere.

What was measured:
Design in all cases: scale not given: direction of the effect not stated beside the values
[1] = target: Protein translocase subunit SecA (Escherichia coli (strain K12)) (UniProt P10408); experiment: Assay to Identify E. coli SecA ATPase Inhibitors; assay type: functional; settings: 30 µM
[2] = target: T1, Ubiquitin-activating enzyme e1, putative (Leishmania donovani (strain BPK282A1)) (UniProt E9BSI1); experiment: Leishmania donovani Ubiquitin Activating Enzyme (LdE1); assay type: functional; settings: 30 µM
T1 sequence (whole entry): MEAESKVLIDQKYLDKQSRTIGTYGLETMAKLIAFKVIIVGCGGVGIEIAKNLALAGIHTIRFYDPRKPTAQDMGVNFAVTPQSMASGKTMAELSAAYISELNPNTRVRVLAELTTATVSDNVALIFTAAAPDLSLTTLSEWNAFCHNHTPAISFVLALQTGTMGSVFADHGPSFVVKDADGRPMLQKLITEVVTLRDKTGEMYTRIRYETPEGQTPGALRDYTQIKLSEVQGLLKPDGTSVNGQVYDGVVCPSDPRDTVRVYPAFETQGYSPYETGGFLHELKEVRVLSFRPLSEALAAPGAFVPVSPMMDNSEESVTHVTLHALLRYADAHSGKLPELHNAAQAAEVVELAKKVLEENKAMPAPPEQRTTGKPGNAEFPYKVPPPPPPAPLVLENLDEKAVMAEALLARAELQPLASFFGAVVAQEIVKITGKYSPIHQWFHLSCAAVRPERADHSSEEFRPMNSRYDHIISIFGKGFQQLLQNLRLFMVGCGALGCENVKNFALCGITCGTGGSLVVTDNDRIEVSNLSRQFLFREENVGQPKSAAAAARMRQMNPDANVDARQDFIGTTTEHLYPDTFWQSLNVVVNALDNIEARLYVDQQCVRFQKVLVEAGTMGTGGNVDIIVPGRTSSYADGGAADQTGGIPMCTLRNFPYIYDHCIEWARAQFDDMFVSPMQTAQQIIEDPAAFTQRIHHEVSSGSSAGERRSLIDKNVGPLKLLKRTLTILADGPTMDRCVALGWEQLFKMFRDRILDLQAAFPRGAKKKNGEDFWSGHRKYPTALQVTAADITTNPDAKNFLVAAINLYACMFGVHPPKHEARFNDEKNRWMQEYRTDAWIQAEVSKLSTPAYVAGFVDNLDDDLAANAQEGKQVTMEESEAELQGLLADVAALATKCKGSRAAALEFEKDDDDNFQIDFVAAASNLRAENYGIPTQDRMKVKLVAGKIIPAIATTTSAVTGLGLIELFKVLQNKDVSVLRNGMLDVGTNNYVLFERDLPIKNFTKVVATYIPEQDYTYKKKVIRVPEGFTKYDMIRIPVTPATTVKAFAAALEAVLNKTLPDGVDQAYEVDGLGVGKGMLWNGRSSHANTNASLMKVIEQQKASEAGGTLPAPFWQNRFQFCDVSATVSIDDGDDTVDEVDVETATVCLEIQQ

[3] = target: Sialic acid-binding Ig-like lectin 9 (Homo sapiens) (UniProt Q9Y336); experiment: Hs-Siglec9 ALPHAscreen SOP 20170721; settings: 10 µM
[4] = tested on: Trypanosoma cruzi; experiment: Trypanosoma cruzi phosphomannomutase and mannose-1-phosphate guanylyltransferase assay; assay type: functional; settings: 10 µM
[5] = target: T2, Arginase-2, mitochondrial (Homo sapiens) (UniProt P78540); experiment: in vitro enzyme assay to detect the production of urea directly proportional to the activity of Arginase II; assay type: functional; settings: 33.3 µM; also: in the data most compounds retested in dose-response had high values
T2 sequence (whole entry): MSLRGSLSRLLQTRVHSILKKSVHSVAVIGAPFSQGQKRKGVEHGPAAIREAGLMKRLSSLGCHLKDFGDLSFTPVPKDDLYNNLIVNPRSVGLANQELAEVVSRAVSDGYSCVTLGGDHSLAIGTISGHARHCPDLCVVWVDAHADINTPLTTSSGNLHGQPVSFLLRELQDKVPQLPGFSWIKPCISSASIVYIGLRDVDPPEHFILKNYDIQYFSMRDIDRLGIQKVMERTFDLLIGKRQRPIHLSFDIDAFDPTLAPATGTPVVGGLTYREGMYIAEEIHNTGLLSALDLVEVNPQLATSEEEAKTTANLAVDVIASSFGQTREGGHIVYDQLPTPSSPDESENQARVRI

[6] = target: T3, Proteasome subunit beta (Trypanosoma cruzi) (UniProt O96673); experiment: Trypanosoma cruzi proteasome chymotrypsin-like activity (TcProtChymo) assay.; also: in the data most compounds retested in dose-response had high values; assay type: functional; settings: 9.37 µM
T3 sequence (whole entry): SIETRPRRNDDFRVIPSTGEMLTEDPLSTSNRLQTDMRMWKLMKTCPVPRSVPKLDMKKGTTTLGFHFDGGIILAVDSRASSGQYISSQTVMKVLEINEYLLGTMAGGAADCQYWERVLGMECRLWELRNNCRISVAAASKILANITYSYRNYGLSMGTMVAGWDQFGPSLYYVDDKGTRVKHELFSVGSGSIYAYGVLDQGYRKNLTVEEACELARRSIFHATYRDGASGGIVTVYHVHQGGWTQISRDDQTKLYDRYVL

[7] = organism: Homo sapiens; experiment: To identify inhibition of the IFN signalling (Jak-Stat) pathway via expression of an eGFP reporter gene under the control of an IFN-stimulated response element (ISRE) containing MxA promoter.; assay type: functional; settings: 30 µM
[8] = target: T4, Tyrosyl-tRNA synthetase, putative (Trypanosoma cruzi (strain CL Brener)) (UniProt Q4DSP6); experiment: Trypanosoma cruzi tyrosyl tRNA synthetase (TcYRS) _High Tyrosine SOP; assay type: functional; settings: 30 µM; also: in the data most compounds retested in dose-response had high values
T4 sequence (whole entry): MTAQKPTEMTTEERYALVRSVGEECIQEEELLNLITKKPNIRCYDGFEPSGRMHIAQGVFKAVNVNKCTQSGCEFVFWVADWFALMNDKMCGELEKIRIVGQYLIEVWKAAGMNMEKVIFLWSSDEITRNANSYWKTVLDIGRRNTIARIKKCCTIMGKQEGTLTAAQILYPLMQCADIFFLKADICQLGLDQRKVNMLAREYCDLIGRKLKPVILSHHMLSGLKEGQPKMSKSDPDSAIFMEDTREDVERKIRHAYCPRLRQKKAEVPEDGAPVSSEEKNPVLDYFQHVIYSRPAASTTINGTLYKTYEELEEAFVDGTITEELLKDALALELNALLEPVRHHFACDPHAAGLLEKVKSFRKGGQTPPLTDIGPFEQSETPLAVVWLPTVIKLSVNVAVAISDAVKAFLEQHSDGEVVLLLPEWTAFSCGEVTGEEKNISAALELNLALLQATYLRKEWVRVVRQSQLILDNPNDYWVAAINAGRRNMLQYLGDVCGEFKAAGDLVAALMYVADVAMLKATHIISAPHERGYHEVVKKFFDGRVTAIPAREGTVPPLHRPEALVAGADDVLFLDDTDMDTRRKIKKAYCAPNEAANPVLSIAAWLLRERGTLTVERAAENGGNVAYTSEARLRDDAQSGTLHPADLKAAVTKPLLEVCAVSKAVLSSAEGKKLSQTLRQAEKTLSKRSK

[9] = target: T4, Tyrosyl-tRNA synthetase, putative (Trypanosoma cruzi (strain CL Brener)); experiment: Trypanosoma cruzi tyrosyl tRNA synthetase (TcYRS) SOP; assay type: functional; settings: 30 µM
[10] = target: Chromo domain-containing protein 1 (Saccharomyces cerevisiae (strain ATCC 204508 / S288c) (Baker's yeast)) (UniProt P32657); experiment: ScCHD-1 Enzyme Inhibition Assay; assay type: functional; settings: 30 µM; also: in the data most compounds retested in dose-response had high values
Sequence of Chromo domain-containing protein 1 (Saccharomyces cerevisiae (strain ATCC 204508 / S288c) (Baker's yeast)) (P32657 whole entry, the tested form may be a part): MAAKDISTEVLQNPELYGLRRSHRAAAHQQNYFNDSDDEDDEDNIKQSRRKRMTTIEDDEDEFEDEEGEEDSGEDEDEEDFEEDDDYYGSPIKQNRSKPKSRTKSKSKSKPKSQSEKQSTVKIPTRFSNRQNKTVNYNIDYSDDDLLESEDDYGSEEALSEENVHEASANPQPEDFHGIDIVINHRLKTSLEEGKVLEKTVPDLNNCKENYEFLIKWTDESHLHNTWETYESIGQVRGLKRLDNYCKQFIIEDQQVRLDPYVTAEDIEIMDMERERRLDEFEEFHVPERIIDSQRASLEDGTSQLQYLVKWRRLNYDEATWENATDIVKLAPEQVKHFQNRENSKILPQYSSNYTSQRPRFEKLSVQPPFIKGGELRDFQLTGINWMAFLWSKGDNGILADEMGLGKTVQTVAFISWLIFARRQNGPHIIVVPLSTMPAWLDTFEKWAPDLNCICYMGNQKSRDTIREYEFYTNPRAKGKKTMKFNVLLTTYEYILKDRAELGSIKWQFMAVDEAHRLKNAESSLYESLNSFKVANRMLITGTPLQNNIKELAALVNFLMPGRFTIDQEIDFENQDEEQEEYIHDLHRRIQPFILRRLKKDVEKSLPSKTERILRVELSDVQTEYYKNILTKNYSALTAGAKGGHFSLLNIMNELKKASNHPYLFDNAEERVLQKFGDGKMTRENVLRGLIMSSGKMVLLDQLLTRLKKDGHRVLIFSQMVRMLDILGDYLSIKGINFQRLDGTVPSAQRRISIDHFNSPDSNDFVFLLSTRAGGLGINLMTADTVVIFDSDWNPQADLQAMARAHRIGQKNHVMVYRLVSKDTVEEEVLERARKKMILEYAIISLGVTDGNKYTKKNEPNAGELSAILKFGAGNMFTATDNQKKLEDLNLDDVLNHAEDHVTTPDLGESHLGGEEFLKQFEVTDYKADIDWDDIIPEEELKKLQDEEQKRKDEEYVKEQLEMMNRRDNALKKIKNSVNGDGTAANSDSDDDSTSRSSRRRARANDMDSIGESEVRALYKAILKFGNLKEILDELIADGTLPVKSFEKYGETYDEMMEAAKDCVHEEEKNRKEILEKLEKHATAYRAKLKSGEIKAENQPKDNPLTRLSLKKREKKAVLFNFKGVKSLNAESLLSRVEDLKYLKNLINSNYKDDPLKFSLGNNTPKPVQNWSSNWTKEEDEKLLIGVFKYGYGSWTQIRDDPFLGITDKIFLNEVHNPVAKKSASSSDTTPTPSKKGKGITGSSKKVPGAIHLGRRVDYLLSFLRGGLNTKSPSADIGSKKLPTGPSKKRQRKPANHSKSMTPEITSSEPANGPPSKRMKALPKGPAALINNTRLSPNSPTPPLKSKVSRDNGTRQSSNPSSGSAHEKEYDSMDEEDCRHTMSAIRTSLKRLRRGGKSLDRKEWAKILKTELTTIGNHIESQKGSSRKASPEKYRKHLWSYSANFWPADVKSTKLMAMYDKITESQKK

Sequence of Sialic acid-binding Ig-like lectin 9 (Homo sapiens) (Q9Y336 whole entry): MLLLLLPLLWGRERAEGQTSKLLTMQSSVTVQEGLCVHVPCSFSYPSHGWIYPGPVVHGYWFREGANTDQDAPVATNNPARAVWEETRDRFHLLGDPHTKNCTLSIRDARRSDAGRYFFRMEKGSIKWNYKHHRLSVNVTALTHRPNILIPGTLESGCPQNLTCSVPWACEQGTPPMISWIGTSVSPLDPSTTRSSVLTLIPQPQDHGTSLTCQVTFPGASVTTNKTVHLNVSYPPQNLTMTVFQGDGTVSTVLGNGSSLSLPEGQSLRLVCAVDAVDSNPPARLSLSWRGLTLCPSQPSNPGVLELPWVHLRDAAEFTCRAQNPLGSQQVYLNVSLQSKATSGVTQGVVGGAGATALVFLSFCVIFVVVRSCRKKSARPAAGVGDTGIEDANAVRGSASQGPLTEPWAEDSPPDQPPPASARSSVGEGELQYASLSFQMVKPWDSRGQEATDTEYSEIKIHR
Sequence of Protein translocase subunit SecA (Escherichia coli (strain K12)) (P10408 whole entry): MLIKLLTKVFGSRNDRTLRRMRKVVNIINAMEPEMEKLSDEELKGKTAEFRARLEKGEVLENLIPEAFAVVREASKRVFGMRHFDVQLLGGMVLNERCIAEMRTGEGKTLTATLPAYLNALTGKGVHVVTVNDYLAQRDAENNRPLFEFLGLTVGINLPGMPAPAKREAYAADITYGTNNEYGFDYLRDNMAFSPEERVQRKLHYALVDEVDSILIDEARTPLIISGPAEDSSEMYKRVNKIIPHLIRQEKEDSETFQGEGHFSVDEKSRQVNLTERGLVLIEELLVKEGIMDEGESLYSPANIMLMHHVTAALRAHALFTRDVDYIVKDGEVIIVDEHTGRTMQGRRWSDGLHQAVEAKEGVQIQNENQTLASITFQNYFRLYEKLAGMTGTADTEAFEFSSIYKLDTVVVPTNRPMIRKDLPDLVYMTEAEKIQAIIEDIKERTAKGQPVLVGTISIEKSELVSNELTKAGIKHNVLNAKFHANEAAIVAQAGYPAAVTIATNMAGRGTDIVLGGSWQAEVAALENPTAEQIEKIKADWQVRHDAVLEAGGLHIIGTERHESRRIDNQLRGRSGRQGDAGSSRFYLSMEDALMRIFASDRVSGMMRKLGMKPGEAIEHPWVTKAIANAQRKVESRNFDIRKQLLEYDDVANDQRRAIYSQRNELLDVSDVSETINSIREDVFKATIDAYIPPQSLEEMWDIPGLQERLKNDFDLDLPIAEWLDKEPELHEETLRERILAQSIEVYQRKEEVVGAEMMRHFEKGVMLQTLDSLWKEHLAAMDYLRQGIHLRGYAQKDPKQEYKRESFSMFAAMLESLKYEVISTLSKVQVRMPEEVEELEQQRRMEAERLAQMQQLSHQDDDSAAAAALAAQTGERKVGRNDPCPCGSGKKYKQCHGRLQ

Compound	Percent Effect [1]	Percent Effect [2]	Percent Effect [3]	Percent Effect [4]	Percent Effect [5]	Percent Effect [6]	Percent Effect [7]	Percent Effect [8]	Percent Effect [9]	Percent Effect [10]
FC(F)(F)Cn1ccnc1CN1CCCC1c1noc(C2CC2)n1 (stereo not given)	0.298%	10.7%	-5.86%	-3.01%	-4.43%	15.7%	16.6%	4.74%	15.4%	-9.44%
Cc1nccn1-c1cccc(C2CCCN2S(=O)(=O)c2cn(C)cn2)n1 (stereo not given)	-6.36%	1.33%	-0.612%	-3.94%	-0.885%	-0.493%	22.4%	0%	-2.5%	-23.4%
Cc1cc(-c2nn(C)c(Cl)c2CN2Cc3ccccc3C(O)C2)no1 (stereo not given)	-0.14%	24.3%	18.2%	11.2%	20.6%	6.34%	47.5%	3.72%	4.88%	-1.98%
Cc1cc(C)n(C2CCCN(C(=O)c3c(C)c(C)n[nH]c3=O)C2)n1 (stereo not given)	-1.62%	8%	4.21%	-4.62%	0.887%	4.16%	17.4%	1.58%	2.56%	-4.78%
CCS(=O)(=O)c1ncc(CN(C)Cc2ccccn2)n1CCOC	-6.13%	5.41%	13.7%	5.33%	2.45%	5.65%	3.71%	4.79%	14.6%	-2.76%
Nc1nc2nc(C3CCCN(C(=O)c4cscn4)C3)ccc2s1 (stereo not given)	0.0997%	22.7%	-9.01%	3.55%	-9.29%	19.1%	25.7%	0%	7.5%	-22.1%
CC(C)n1ccnc1CN1CCCN(C(=O)c2nccnc2N)CC1	-0.38%	7.69%	-9.32%	1.97%	0%	18.3%	1.4%	9.09%	22.9%	-3.56%
O=C(C1CCCC1)N1CCC2(CC1)COCCN2CC1CC1	-2.73%	16.9%	-2.04%	-1.31%	5.02%	10%	9.54%	11.6%	15%	-9.88%
Cc1cc(NC(=O)C(C)N2CCCN(c3nccs3)CC2)on1 (stereo not given)	-5.38%	7.69%	6.57%	1.03%	5.74%	7.08%	12.4%	0.478%	8.43%	6.1%
Cc1ncc(-c2ccnc(N3CCCCCC3)n2)c(-c2cccnc2)n1	-0.407%	10.7%	0.168%	-8.03%	3.1%	8.74%	21.1%	1.58%	12.8%	-11.6%
COc1cccc(CNc2cnn(C)c(=O)c2Cl)c1	-6.48%	0%	3.58%	-1.21%	6.65%	3.48%	55.5%	2.63%	5.13%	-5.75%
O=C(C1CC1)N1CC[C@H](O)[C@@H]1Cc1ccccc1	-7.5%	3.9%	-3.5%	-0.75%	1.37%	1.8%	-8.68%	2.9%	2.5%	-12.8%
